This note sets out measurements from PubChem BioAssay (EPA / NIEHS).

Experiment [1] can be described thus: ATG_CRE_CIS: Attagene CIS-FACTORIAL HepG2 Assay for human cAMP Responsive Element (CRE) binding protein 3 (AID 2282926). The conditions noted are these: HepG2 CRE cis-reporter, Attagene multiplexed mRNA; actives raise or lower the signal. The gist of the method:
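Induced reporter mRNA from a CRE cis element, measured in HepG2 among many multiplexed units at 24 h. Detection used RT-PCR plus capillary electrophoresis of fluorescent fragments; DMSO served as negative control.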

The target of experiment [2] is CCAAT/enhancer-binding protein beta (Homo sapiens) (UniProt P17676). Briefly: ATG_C_EBP_CIS: Attagene CIS-FACTORIAL HepG2 Assay for human CCAAT/Enhancer Binding Protein (C/EBP) beta (AID 2282927). The conditions noted are these: HepG2 Attagene cis-factorial transcription factor reporter; actives raise or lower the signal. In a few lines: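 HepG2 transiently transfected with multiplexed reporter units under cis-regulatory promoters reporting endogenous C/EBPb activity. After 24 h exposure, reporter mRNA assayed by RT-PCR, fluorescent labelling, HpaI digestion and capillary electrophoresis; bidirectional fitting versus DMSO.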

The nature of experiment [3]: ATG_CMV_CIS: Attagene CIS-FACTORIAL HepG2 Assay for human CMV (Internal Marker) (AID 2282928).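 Further: endpoint acts as a background internal control marker rather than a target.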 The conditions noted are these: HepG2 CMV promoter reporter, transcription factor profiling; actives raise or lower the signal. In a few lines:
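24 h chemical treatment, HepG2 with transient multi-reporter transfection; RNA → oligo(dT) RT → PCR → 6-FAM extension → HpaI digest → CE fluorescence. Bidirectional fit, DMSO negative control.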

A short description of experiment [4]: ATG_DR4_LXR_CIS: Attagene CIS-FACTORIAL HepG2 Assay for human Liver X Receptor (LXR), DR4 submotif (AID 2282929). The conditions noted are these: HepG2 Attagene DR4 cis-reporter, mRNA transcription; actives raise or lower the signal. In a few lines: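 Endogenous factor activity at a DR4 cis-element is read as reporter mRNA in transiently transfected HepG2 cells. Exposure lasts 24 h; transcripts are amplified, fluorescently labelled and sized by capillary electrophoresis, with DMSO as baseline.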

Experiment [5] deals with Aryl hydrocarbon receptor (Homo sapiens) (UniProt P35869). Briefly: ATG_Ahr_CIS: Attagene CIS-FACTORIAL HepG2 Assay for human Aryl Hydrocarbon Receptor (Ahr) (AID 2282930). The conditions noted are these: HepG2 AhR cis-factorial reporter transcription; actives raise or lower the signal. The gist of the method:
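HepG2 cells transiently transfected with cis-element-driven multiplexed reporter units; endogenous AhR activity read as reporter mRNA 24 h after dosing, via RT-PCR, 6-FAM labelling, HpaI digestion and capillary electrophoresis. Bidirectional fit relative to DMSO.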

Experiment [6] can be described thus: ATG_AP_1_CIS: Attagene CIS-FACTORIAL HepG2 Assay for human Activator Protein 1 (AP-1) (AID 2282931). The conditions noted are these: HepG2 Attagene cis-factorial AP-1 reporter mRNA; actives raise or lower the signal. In a few lines:
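Fluorescence of labelled PCR fragments separated by capillary electrophoresis gives reporter mRNA levels. HepG2 with transfected cis-regulated reporter units, 24 h exposure; DMSO serves as baseline for bidirectional curve fits.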

Experiment [7] in a line: ATG_AP_2_CIS: Attagene CIS-FACTORIAL HepG2 Assay for human Activator Protein 2 (AP-2) (AID 2282932). The conditions noted are these: HepG2 AP-2 cis-reporter, Attagene transcription factor profiling; actives raise or lower the signal. The gist of the method:
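Read-out: fluorescent reporter mRNA via RT-PCR and capillary electrophoresis, 24 h post-dose in transiently transfected HepG2. Endogenous factors drive cis-promoter reporters; gain or loss of signal fitted bidirectionally against DMSO.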

The nature of experiment [8]: ATG_BRE_CIS: Attagene CIS-FACTORIAL HepG2 Assay for human Bone Morphogenetic Protein (BMP) Response Element (BRE) (AID 2282933). The conditions noted are these: HepG2 BMP response element reporter, Attagene transcription factor profiling; actives raise or lower the signal. The gist of the method:
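Gain- or loss-of-signal was derived by bidirectional fitting against DMSO controls. The signal came from reporter mRNA, measured by RT-PCR and capillary electrophoresis, in HepG2 cells transiently carrying multiple reporter units and dosed for 24 h.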

The target in experiment [9] is Retinoic acid receptor alpha (Homo sapiens) (UniProt P10276). Briefly: ATG_DR5_RAR_CIS: Attagene CIS-FACTORIAL HepG2 Assay for human Retinoic Acid Receptor Alpha (RARE), DR5 submotif (AID 2282934).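 On AC50: reporter responds to endogenous RAR alpha beta and gamma in HepG2 not RARA alone.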 The conditions noted are these: HepG2 Attagene cis-factorial RARE DR5 reporter, mRNA; actives raise or lower the signal. The gist of the method: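 HepG2 cells transiently transfected with multiplexed reporter units; DR5 cis-element drives reporter through endogenous transcription factors. After 24 h dosing, reporter mRNA quantified by RT-PCR, fluorescent labeling, HpaI digestion and capillary electrophoresis; bidirectional fitting versus DMSO.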

The target in experiment [10] is Transcription factor E2F1 (Homo sapiens) (UniProt Q01094). Briefly: ATG_E2F_CIS: Attagene CIS-FACTORIAL HepG2 Assay for human E2F Transcription Factor 1 (AID 2282935). The conditions noted are these: HepG2 Attagene cis-reporter, E2F reporter RNA transcripts; actives raise or lower the signal. The gist of the method:
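Transient MRTU transfection of HepG2; 24 h compound exposure; RNA → oligo(dT) RT → PCR → FAM label → HpaI cut → CE fluorescence. Gain/loss of signal fit against DMSO.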

The nature of experiment [11]: ATG_E_Box_CIS: Attagene CIS-FACTORIAL HepG2 Assay for human Enhancer Box (E-box) (AID 2282936). The conditions noted are these: HepG2 E-box cis-reporter transcription, actives raise or lower the signal. In a few lines:
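Transiently transfected HepG2, endogenous TF-driven reporters, 24 h dosing. Readout: RT-PCR plus capillary electrophoresis of fluorescent reporter fragments. Gain or loss of signal fitted bidirectionally against DMSO baseline.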

Experiment [12] can be described thus: ATG_M_61_CIS: Attagene CIS-FACTORIAL HepG2 Assay for M61 Transcription Factor (Internal Marker) (AID 2282937). The conditions noted are these: HepG2 Attagene CIS-FACTORIAL M61 internal marker reporter; actives raise or lower the signal. In a few lines:
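This endpoint serves as an internal background control within a multiplexed HepG2 cis-reporter panel. Cells are exposed for 24 h; reporter mRNA is amplified, fluorescently labelled and sized by capillary electrophoresis, with DMSO as negative control.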

Experiment [13] is described as follows: ATG_EGR_CIS: Attagene CIS-FACTORIAL HepG2 Assay for human Early Growth Response 1 (EGR1) (AID 2282938). The conditions noted are these: HepG2 Attagene CIS-FACTORIAL EGR reporter mRNA; actives raise or lower the signal. The gist of the method: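 HepG2, transient MRTU transfection (cis promoters), 24 h compound. RNA → RT (oligo-dT) → PCR → 6-FAM labelling → HpaI cut → CE fluorescence. Bidirectional fit, DMSO baseline.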

A short description of experiment [14]: ATG_M_19_CIS: Attagene CIS-FACTORIAL HepG2 Assay for M19 Transcription Factor (Internal Marker) (AID 2282939). The conditions noted are these: HepG2 Attagene CIS-FACTORIAL M19 internal marker reporter; actives raise or lower the signal. In a few lines: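 Following a 24 h exposure, RNA from transfected HepG2 cells was reverse-transcribed, PCR-amplified with reporter-specific primers, end-labelled with 6-FAM and HpaI-digested before capillary separation. Values represent gain or loss versus DMSO.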

Experiment [15] in a line: ATG_ERE_CIS: Attagene CIS-FACTORIAL HepG2 Assay for Estrogen Response Element (ERE) (AID 2282940). The conditions noted are these: HepG2 ERE cis-reporter, Attagene RNA transcript; actives raise or lower the signal. In a few lines: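 HepG2, transient cis-reporter units, 24 h exposure. RNA isolated, oligo(dT) RT, reporter-specific PCR, FAM extension, HpaI cut, CE detection. Gain/loss-of-signal vs DMSO.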

Experiment [16] can be described thus: ATG_Ets_CIS: Attagene CIS-FACTORIAL HepG2 Assay for human Erythroblast Transformation Specific (ETS) (AID 2282941). The conditions noted are these: HepG2 ETS cis-reporter transcription, actives raise or lower the signal. The gist of the method:
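Cis-regulated reporter mRNA induction in HepG2 (transient transfection), 24 h exposure, RT-PCR plus capillary electrophoresis detection; DMSO serves as negative control and baseline.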

Experiment [17] concerns the target Hepatocyte nuclear factor 3-beta (Homo sapiens) (UniProt Q9Y261). In words: ATG_FoxA2_CIS: Attagene CIS-FACTORIAL HepG2 Assay for human Forkhead box A2 (FOXA2) (AID 2282942). The conditions noted are these: HepG2 cis-reporter transcription factor activity, 24 h; actives raise or lower the signal. The gist of the method: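 Cells: HepG2, transient multiplex reporter transfection. Exposure 24 h. Detection: reporter-specific RT-PCR, fluorescent labelling, restriction digest, capillary electrophoresis. Analysis: bidirectional curve fit, DMSO as negative control.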

A short description of experiment [18]: ATG_FoxO_CIS: Attagene CIS-FACTORIAL HepG2 Assay for human Forkhead box O (FoxO) (AID 2282943). The conditions noted are these: HepG2 Attagene cis-reporter, FoxO element, mRNA; actives raise or lower the signal. In a few lines:
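HepG2 cells transiently transfected with cis-element-driven reporter units report endogenous FoxO activity. After 24 h chemical exposure, reporter mRNA quantified by RT-PCR, fluorescent labeling, HpaI digestion and capillary electrophoresis; bidirectional fit versus DMSO.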

Experiment [19] is described as follows: ATG_GLI_CIS: Attagene CIS-FACTORIAL HepG2 Assay for human Zinc Finger Protein GLI1 (AID 2282945). The conditions noted are these: HepG2, Attagene cis-factorial reporter mRNA, GLI element; actives raise or lower the signal. In a few lines: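 Transiently transfected HepG2 cells report endogenous transcription factor activity via cis-element-driven reporter units. After 24 h compound exposure, reporter mRNA was measured by RT-PCR with capillary electrophoresis; bidirectional fitting against DMSO baseline.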

Experiment [20] is described as follows: ATG_GATA_CIS: Attagene CIS-FACTORIAL HepG2 Assay for human GATA Binding Protein (AID 2282944). The conditions noted are these: HepG2 GATA cis-element reporter, Attagene multiplex mRNA; actives raise or lower the signal. The gist of the method:
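DMSO serves as negative control and baseline for bidirectional fitting of reporter mRNA changes. HepG2 cells bearing transiently transfected cis-promoter reporters were exposed 24 h; transcripts detected via RT-PCR and capillary electrophoresis.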

Active and inactive are the calls of the source. How the source made its calls: active means hit-call score of the fitted dose curve at least 0.9, where 1 is the maximum; inactive means score below 0.9.

CCAAT/enhancer-binding protein beta (Homo sapiens), sequence (P17676 whole entry, looked up): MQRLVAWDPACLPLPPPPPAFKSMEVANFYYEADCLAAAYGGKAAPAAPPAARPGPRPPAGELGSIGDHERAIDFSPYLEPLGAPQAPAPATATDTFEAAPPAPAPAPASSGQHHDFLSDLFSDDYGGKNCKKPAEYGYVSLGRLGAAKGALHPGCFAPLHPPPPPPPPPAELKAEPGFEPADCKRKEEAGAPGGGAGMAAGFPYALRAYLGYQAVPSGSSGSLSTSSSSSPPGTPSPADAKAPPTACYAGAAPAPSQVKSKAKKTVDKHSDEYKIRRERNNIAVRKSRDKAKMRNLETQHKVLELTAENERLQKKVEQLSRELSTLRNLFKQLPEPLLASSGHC
Hepatocyte nuclear factor 3-beta (Homo sapiens), sequence (Q9Y261 whole entry, looked up): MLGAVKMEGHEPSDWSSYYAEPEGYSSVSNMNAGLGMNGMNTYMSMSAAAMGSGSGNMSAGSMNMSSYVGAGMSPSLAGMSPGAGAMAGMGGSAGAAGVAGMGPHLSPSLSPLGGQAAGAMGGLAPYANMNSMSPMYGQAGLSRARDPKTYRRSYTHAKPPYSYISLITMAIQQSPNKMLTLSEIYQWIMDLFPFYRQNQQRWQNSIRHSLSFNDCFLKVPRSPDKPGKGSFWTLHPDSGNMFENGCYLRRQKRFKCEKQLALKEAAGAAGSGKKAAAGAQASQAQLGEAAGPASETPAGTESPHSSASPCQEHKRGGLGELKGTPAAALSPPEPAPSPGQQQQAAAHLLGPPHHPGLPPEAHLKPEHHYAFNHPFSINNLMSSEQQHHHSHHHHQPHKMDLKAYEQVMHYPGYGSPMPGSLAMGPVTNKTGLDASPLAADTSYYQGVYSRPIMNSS
Aryl hydrocarbon receptor (Homo sapiens), sequence (P35869 whole entry, looked up): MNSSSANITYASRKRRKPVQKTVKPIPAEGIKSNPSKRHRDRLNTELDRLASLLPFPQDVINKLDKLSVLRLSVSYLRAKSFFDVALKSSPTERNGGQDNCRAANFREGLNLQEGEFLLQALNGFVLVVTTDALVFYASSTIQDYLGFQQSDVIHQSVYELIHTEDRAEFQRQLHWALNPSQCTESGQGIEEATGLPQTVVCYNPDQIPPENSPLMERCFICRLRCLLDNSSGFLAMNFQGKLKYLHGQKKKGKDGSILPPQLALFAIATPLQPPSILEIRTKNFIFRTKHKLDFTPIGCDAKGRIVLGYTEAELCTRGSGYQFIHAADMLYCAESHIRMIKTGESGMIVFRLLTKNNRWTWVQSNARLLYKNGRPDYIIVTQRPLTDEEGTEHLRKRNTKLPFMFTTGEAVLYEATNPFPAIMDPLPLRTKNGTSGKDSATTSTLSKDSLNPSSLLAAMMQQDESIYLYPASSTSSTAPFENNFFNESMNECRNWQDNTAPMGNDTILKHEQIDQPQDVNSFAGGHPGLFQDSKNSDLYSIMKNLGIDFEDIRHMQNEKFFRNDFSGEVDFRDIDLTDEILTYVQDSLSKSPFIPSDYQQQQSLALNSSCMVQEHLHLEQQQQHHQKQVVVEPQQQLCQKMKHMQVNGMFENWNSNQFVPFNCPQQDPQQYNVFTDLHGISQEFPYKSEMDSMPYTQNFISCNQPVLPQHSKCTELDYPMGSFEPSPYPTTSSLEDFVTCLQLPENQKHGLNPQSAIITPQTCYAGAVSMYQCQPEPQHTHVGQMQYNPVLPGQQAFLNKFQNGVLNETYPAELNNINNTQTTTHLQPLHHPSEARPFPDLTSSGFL
Transcription factor E2F1 (Homo sapiens), sequence (Q01094 whole entry, looked up): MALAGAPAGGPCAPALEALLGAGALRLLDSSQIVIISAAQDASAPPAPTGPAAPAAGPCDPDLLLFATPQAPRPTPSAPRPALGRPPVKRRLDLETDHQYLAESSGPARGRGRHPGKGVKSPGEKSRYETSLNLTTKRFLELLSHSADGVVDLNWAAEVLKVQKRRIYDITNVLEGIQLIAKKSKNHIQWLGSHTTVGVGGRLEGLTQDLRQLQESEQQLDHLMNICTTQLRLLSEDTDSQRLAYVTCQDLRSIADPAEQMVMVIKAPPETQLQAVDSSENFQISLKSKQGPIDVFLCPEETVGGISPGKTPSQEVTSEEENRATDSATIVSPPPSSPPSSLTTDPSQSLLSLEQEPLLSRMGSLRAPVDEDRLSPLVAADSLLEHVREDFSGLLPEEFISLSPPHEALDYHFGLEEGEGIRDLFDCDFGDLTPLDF
Retinoic acid receptor alpha (Homo sapiens), sequence (P10276 whole entry, looked up): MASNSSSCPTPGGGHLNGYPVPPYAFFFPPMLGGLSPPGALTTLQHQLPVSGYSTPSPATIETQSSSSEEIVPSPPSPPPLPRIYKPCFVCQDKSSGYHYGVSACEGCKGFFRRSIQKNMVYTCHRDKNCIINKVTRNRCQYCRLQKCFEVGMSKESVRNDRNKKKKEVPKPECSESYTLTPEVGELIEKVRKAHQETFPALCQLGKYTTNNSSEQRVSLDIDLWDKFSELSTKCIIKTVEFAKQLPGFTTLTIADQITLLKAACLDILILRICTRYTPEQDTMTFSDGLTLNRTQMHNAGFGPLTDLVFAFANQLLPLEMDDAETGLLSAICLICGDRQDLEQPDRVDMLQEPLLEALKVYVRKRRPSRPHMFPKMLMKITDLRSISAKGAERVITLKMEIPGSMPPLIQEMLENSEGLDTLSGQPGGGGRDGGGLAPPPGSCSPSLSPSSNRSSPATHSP

A word on the AC50: it is the concentration giving half of the maximal activity seen. With `Cc1nccn1-c1ccc(Sc2cccc(C3(C(N)=O)CCOCC3)c2)cc1`, the half-maximal activity concentration (AC50) is 1.67 µM (active) in experiment [1]; 1.94 µM (active) in experiment [2]; 0.93 µM (active) in [3]; 8.08 µM (active) in [7]; 1.83 µM (active) in experiment [9]; 4.56 µM (active) in experiment [13]. Besides, the AC50 in experiment [16] was 4.05 µM (active); in experiment [18], 3.15 µM (active). Further, the molecule was classed as inactive in experiment [4], in experiment [5], in experiment [6], in experiment [8], in experiment [10] and in experiment [11]. In addition, the result in experiment [12], in experiment [14], in experiment [15], in experiment [17] and in experiment [19] was inactive.

For the molecule `CCc1cccc(CC)c1N`, the molecule was called inactive in [1], in experiment [2], in [3], in experiment [4], in experiment [5] and in experiment [6]. The outcome in experiment [7], in experiment [8], in experiment [10], in experiment [11], in experiment [12] and in [13] was inactive. In addition, the molecule was classed as inactive in experiment [14], in experiment [15], in experiment [16], in [17], in experiment [18] and in experiment [20]. The molecule was classed as inactive in experiment [19].

Consider `C=CCc1cc(S(=O)(=O)c2ccc(O)c(CC=C)c2)ccc1O`, for which the result in [1], in experiment [2], in experiment [5], in experiment [7], in experiment [9] and in experiment [12] was inactive. Also, the result in [14], in experiment [16], in experiment [17], in experiment [18] and in [19] was inactive. For the same molecule, the AC50 in [3] is 27.9 µM (active); in experiment [4], 20.4 µM (active); in [6], 23.2 µM (active); in experiment [8], 22.1 µM (active); in experiment [11], 55.6 µM (active); in experiment [13], 45.8 µM (active). For the same molecule, the AC50 in experiment [15] is 1.12 µM (active).
